Where “and” joins values, the source holds several entries; their conditions need not be identical. Equal entries are not always repeated. Out of some 290,000 compounds screened, about 3,000 (1%) were called active. The sample holds actives, similar compounds and a random draw of the others, so the mix is not that of the screen. Values without a mark were called inactive. Cut-off read from the data, not from the text of the source: active = inhibition mostly above about 36% (no sharp cut-off); inactive = mostly below about 34%.
Test: inhibition of NOD1-driven NF-kB reporter – cell-based, luminescence, uHTS, primary screen (AID 1578);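 note: HEK-293T reporter cells stimulated with the NOD1 agonist gamma-tri-DAP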
Settings: NOD1-driven NF-kB luciferase reporter cells, at 4 µM, active compounds read high

Row | SMILES | inhibition
1 | COc1cccc2sc3ccc(C#Cc4ccc(N)cc4)cc3c(=O)c12 | -70%
2 | COc1cccc(OCc2cc(C(=O)N3CCC(c4ccncc4)CC3)no2)c1 | 26.7%
3 | C/C(=N\NC(=O)c1ccccc1O)c1ccc(Br)s1 | 8.3%
4 | Cc1ccccc1-c1ccc(=O)n(CC(=O)Nc2ccc(-n3cnnn3)cc2)n1 | -5.3%
5 | COc1ccc(NC(=O)Cn2ncn3nc(-c4ccc(OC)cc4)cc3c2=O)cc1 | -72%
6 | CCCCCCC1CC(=O)NC(=O)N1 (stereo not drawn) | 45.3% (active)
7 | CCOc1ccc(-c2c(C)sc3nc[nH]c(=O)c23)cc1 | -20.6%
8 | CCNC(=O)C1CCCc2c1[nH]c1ccc(Cl)cc21 (stereo not drawn) | -25.3%
9 | CC(=O)CSc1ncnc2sc3c(c12)CCC3 | 13.2%
10 | Clc1ccc(CSc2nnc(-c3ccc4c(c3)OCO4)o2)cc1 | -7.9%
11 | Cc1ccc(C(=O)N2CCOCC2)cc1S(=O)(=O)N1CCCCC1 | -11.7%
12 | Nc1ccccc1C#Cc1ccccc1 | -30.1%
13 | COc1ccc2cc(/C=C3\SC(=S)NC3=O)c(N3CCOCC3)nc2c1 | 71.4% (active)
14 | Cc1ccccc1N1CCN(C(=O)c2ccccc2NC(=O)C2CC=CCC2C(=O)O)CC1 (stereo not drawn) | -15.8%
15 | Cc1cc(-c2n[nH]c(=S)n2-c2ccc(C)c(C)c2)no1 | 84% (active)
16 | O=C(Nc1cc(Sc2ccccn2)cc([N+](=O)[O-])c1)c1cccc(Cl)c1 | 15.3%
17 | Cc1cccc(NC(=S)N/N=C/c2cccn2Cc2ccc(F)cc2)c1 | 23.3%
18 | O=C(Nc1nc2ccccc2n1CCOc1ccccc1)c1ccco1 | 35.8%
19 | CCC(NC(=O)NNC(=O)c1ccncc1)(C(F)(F)F)C(F)(F)F | -3.5%
20 | Cc1nn(C)c(C(=O)Nc2ccc(Br)cc2F)c1Br | 46%
21 | O=C(CN1CCc2ccccc2C1)Nc1cc(S(=O)(=O)N2CCOCC2)ccc1N1CCOCC1 | -17.8%

Row | SMILES | inhibition
22 | Cc1cc(C)c2nc(NNC(=O)c3cc(-c4cccs4)nc4ccccc34)sc2c1 | -29.4%
23 | N#C/C(=C(/O)c1ccc([N+](=O)[O-])o1)c1nc2ccccc2[nH]1 | -7.3%
24 | CCOC1(OCC)C(c2ccc(Cl)cc2)C(C#N)(C#N)C1(OCC)OCC (stereo not drawn) | -5.8%
25 | CCOc1cc(/C=C2/NC(=S)NC2=O)ccc1OCc1ccc([N+](=O)[O-])cc1 | -30%
26 | O=C(CCS(=O)(=O)c1cc2c(cc1Cl)NC(=O)CO2)NCc1ccccc1 | 95% (active)
27 | O=C(O)CN1CCCCCC1=O | -31.2%
28 | CN1C(=S)SC(/[N+]([O-])=C\c2ccc(Cl)cc2)C1(C)C (stereo not drawn) | 84.4% (active)
29 | N#Cc1c(C(F)(F)F)cc(-c2ccc(Cl)cc2)[nH]c1=O | 54.2% (active)
30 | Fc1ccc(CSc2ncnc3nc[nH]c23)cc1 | -14.8%
31 | Cc1cccc(C(=O)Nc2nnc(S(=O)(=O)N3CCC(C)CC3)s2)c1 | 21.6%
32 | Cc1ccc(C(O)c2nc3ccccc3n2C)cc1 (stereo not drawn) | -7.9%
33 | COc1ccc(CC(=O)NC(C)c2nnc(SCCOc3ccc(OC)cc3)n2C)cc1 (stereo not drawn) | -0.8%
34 | Oc1ccccc1N=Cc1c(O)ccc2oc3c(c12)CCCC3 | -2.1%
35 | O=C(NNC(=S)Nc1ccccc1C(F)(F)F)C1CC1 | -0.9%
36 | COc1ccc(NC(=O)Nc2c(C)noc2-c2ccccc2)cc1 | -7.5%
37 | O=C(NCCc1ccccc1)c1ccc2nccnc2c1 | 66.7% (active)
38 | CC1CC(C)(C)Nc2ccc(N=O)cc21 (stereo not drawn) | 41.9% (active)
39 | O=C(c1ccccc1-c1nc(-c2ccccc2)no1)N1CCCC1 | -35%
40 | O=C(Nc1ccc(F)cc1)Nc1cc(OCC(F)(F)F)cc(OCC(F)(F)F)c1 | 84.5% (active)
41 | O=C1OCCC1Sc1nnc(-c2ccc3c(c2)OCO3)o1 (stereo not drawn) | -4.4%
42 | O=C(N/N=C/c1ccc(Cl)cc1)c1sccc1OCc1ccc(F)cc1 | -25.8%

Row | SMILES | inhibition
43 | CCc1ccc(-n2cccc2/C=C2/C(=N)N3C(=NC2=O)SN=C3S(C)(=O)=O)cc1 | 1.2%
44 | CC(/C=C\c1cccnc1)=C/C(=O)O | -5.6% and -22.2%
45 | O=C(Nc1nnc(C(F)(F)F)s1)c1c(F)cccc1F | 2%
46 | CCSc1nnc(NC(=O)c2cc(C)on2)s1 | -22.4%
47 | CCC(=O)Nc1cc2c(C)cc(=O)oc2cc1C | -1.6%
48 | Nc1nonc1C(=O)N/N=C/c1ccc(Br)o1 | -6%
49 | C/C(CC(=O)Nc1ccc2c(c1)OCCO2)=N\NC(=O)Cc1ccc(Cl)cc1 | -8.8%
50 | COc1ccc(C2c3[nH]c4ccccc4c3CCN2CCCn2cccn2)c(C)c1C (stereo not drawn) | -26.9%
51 | Cc1ccc(CNC(=O)C2CCC(=O)N2Cc2ccc(C)cc2)cc1 (stereo not drawn) | 0.2%
52 | Cc1ccc(CC2S/C(=N/c3ccccn3)NC2=O)cc1 (stereo not drawn) | 17%
53 | COC(=O)c1c(NC(=O)C(C)C)sc(C(=O)N2CCOCC2)c1C | 5.6%
54 | CC(C)(C)NCC(O)(c1ccc(Cl)cc1)c1ccc(Cl)cc1 | -30.2%
55 | COc1ccc(-c2nnn(CC(=O)c3ccccc3)n2)cc1OC | -8.9%
56 | O=C(N/N=C/c1cccs1)c1cc(-c2ccncc2)nc2ccccc12 | 4.8%
57 | Cc1c(Cc2ccccc2)c(=O)n2c([nH]c3ccccc32)c1C#N | 90.3% (active)
58 | CN(C(=S)NC(=O)Cc1ccccc1)c1ccccc1 | -27.4%
59 | Oc1ccc(-c2nc3ccccc3s2)cc1 | -6.1%
60 | CC(=O)N[C@@H](C)C(=O)N1CCN(S(=O)(=O)c2ccc(Cl)cc2)CC1 | -26%
61 | Nc1ncnc(NCc2ccccc2)c1[N+](=O)[O-] | 37.6%
62 | O=C(/C=C/c1ccccc1)NC1CCS(=O)(=O)C1 (stereo not drawn) | -20%
63 | CCn1c2ccccc2c2cc(C3C(C#N)=C(N)Oc4n[nH]c(COC)c43)ccc21 (stereo not drawn) | 54.9% (active)

— PubChem BioAssay AID1578 (Sanford-Burnham Center for Chemical Genomics, 2009)
